Screening results as filed in PubChem.
D2 PAM-1 = D2 dopamine receptor (human) potentiation. potentiation, % at 10 µM. HEK293 T-REx D2, calcium flux, EC20 dopamine potentiation. actives 0.34% (n = 340,000). AID 485347;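 active = potentiation over 3 SD above the plate norm, cut at about 30% in these data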
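Tetracycline-induced Hek293 Trex D2 cells, force-coupled to calcium, loaded with no-wash calcium dye. Compound added with 180 s kinetic read for agonism, then EC20 dopamine and a further 180 s read for potentiation.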
D2 PAM-2 = positive allosteric modulators of human D2 dopamine receptor | actives 0.23% (n = 360,000) | AID 624464 | DiscoveRx D2 beta-arrestin cells, luminescence, 90 min; 100% = 57 uM dopamine signal | potentiation, % (no concentration beside the values); in the data active = potentiation above about 50%; inconclusive = mostly about 30% to 49%
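D2 cells co-treated with compound plus 50 nM dopamine (EC20) for 90 min at 37 deg C to detect potentiation. Beta-arrestin recruitment was read as enzyme-fragment luminescence after 1 h at ambient temperature. Full response was set by 57 uM dopamine.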
D2 antag = D2 dopamine receptor (human) antagonism; actives 2% (n = 340,000); HEK293 TREx D2 cells, calcium flux, dopamine EC80; P14416; inhibition, % at 10 µM; in the data active = inhibition above about 30%; inactive = below that, where a call was filed
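Antagonism is scored as inhibition of an EC80 dopamine-evoked calcium signal in a force-coupled, tetracycline-inducible HEK293 T-REx D2 line, with compound present 180 s before agonist.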
D2 ag-1 = agonists of human D2 dopamine receptor (beta-arrestin); actives 0.084% (n = 360,000); activation, % (test concentration not listed); DiscoveRx PathHunter D2 beta-arrestin, luminescence, 90 min; 100% = 57 uM dopamine signal; P14416; in the data active = activation above about 40%; inconclusive = between about 15% and that limit
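Agonist mode: compounds alone added to overnight-plated D2 PathHunter cells for 90 min at 37 C, with 57 uM final dopamine (EC100) defining full response. Beta-arrestin recruitment detected by chemiluminescent reagent, read after 1 h at ambient temperature.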
D2 ag-2 = D2 dopamine receptor (human) agonism. HEK293 T-REx D2 cells, calcium flux agonist mode. activation, % at 2 µM. actives 0.53% (n = 340,000);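 active = activation over 3 SD above normal in the single-dose calcium agonist read, cut at about 30% in these data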
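HEK293 Trex D2 cells, tetracycline-induced, o/n 30 C 5% CO2; no-wash Ca dye, RT 30–90 min; 10-cycle baseline, 23 nl cpd added, kinetic Ca read 180 s; agonist hits = positive Ca response.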
D3 arrestin ag = confirmation of human D3 dopamine receptor agonists, beta-arrestin; shares compounds with D2 ag-2; actives 4% (n = 2,300); DiscoveRx D3 beta-arrestin cells, luminescence, 90 min; AID 720506; Potency, µM (highest dose often 76.9 µM), usual class: activators; note: nearly all actives have a fitted effect of over 70% in size
Target sequence (P35462 whole entry, looked up): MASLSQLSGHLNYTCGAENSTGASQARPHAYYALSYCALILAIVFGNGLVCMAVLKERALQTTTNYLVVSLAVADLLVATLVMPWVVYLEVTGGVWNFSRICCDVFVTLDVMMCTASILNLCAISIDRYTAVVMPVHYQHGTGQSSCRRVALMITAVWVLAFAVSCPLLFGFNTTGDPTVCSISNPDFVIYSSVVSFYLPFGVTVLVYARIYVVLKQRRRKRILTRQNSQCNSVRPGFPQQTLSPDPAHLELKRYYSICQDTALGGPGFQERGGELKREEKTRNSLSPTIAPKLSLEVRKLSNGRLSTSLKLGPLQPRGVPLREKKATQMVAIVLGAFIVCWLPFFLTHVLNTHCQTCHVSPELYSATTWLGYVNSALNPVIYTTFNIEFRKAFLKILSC
D2 ag-3 = D2 receptor agonism, beta-arrestin counterscreen | shares compounds with D2 ag-2 | DiscoveRx PathHunter D2 beta-arrestin, luminescence, 90 min; response scale: percent relative to full dopamine signal | Potency, µM (series often up to 76.9 µM), hits mostly activators | actives 5.9% (n = 2,300); note: nearly all actives have a fitted effect of over 70% in size
Large screens that a line does not name were inactive (follow-up assays come after a bar, where shown); ! = not confirmed by another sample. Shown are actives, neighbours in structure and some others; about 2.4% of the full set was active somewhere. Unless noted, calls come from the whole dose curve; as a rule, active = well fitted activation curve with a large enough effect; inconclusive = small, poorly fitted or top-dose-only effect; inactive = flat fitted curve, though single readings scatter.

COc1ccccc1C1CCN(C(=O)c2ccc(C(C)(C)C)cc2)CC1	none
CC1CCCN(S(=O)(=O)c2cccc(C(=O)NCc3ccco3)c2)C1 (stereo not drawn)	none (no result: D2 PAM-1, D2 antag, D2 ag-2)
CC1=C(C(=O)Nc2cccnc2)C(c2ccc(F)cc2)n2nc(SCc3ccccc3)nc2N1 (stereo not drawn)	none (no result: D2 PAM-2, D2 antag, D2 ag-1)
O=C(Nc1nccs1)c1cccnc1	none | D3 arrestin ag inactive | D2 ag-3 inactive
Nc1ccc2[nH]ncc2c1	D2 antag 34 | D3 arrestin ag inconclusive | D2 ag-3 inactive
O=C(CN1CCN(c2ccccn2)CC1)Nc1ccc2ccccc2c1	none | D3 arrestin ag inactive | D2 ag-3 inactive
COc1ccc(NC(=O)COc2coc(CN3CCN(c4ccccc4)CC3)cc2=O)cc1	D2 ag-2 50.2 | D3 arrestin ag inactive | D2 ag-3 inactive
O=C(c1oc(=O)c2ccccc2c1-c1ccccc1)N1CCC(O)CC1	none | D3 arrestin ag inactive | D2 ag-3 inactive
COc1ccc(C2OC(=O)CC2C(=O)NCc2ccc(F)cc2)cc1OC (stereo not drawn)	none | D3 arrestin ag inactive | D2 ag-3 inactive
CC(COc1ccccc1)NC(C)C(O)c1ccc(O)cc1 (stereo not drawn)	D2 antag 90, D2 ag-2 77 | D3 arrestin ag inactive | D2 ag-3 inactive
O=C(COc1ccc2oc(-c3ccccc3)cc(=O)c2c1)Nc1ccccc1	none | D3 arrestin ag inactive | D2 ag-3 inactive
CCCCC(=NCCc1c(C)[nH]c2ccccc12)C1=C(O)CC(c2ccccc2)CC1=O (stereo not drawn)	none (no result: D2 PAM-1) | D3 arrestin ag inactive | D2 ag-3 inactive
COc1ccc(CC(C)N2CCN(c3ccccc3)CC2)cc1OC (stereo not drawn)	D2 antag 66.2, D2 ag-1 inconclusive, D2 ag-2 64.7 | D3 arrestin ag inactive | D2 ag-3 inconclusive
COc1cc(OC)c(NC(=O)C2=C(C)C(=O)OC23CCN(C(C)=O)CC3)cc1Cl	none (no result: D2 PAM-2, D2 antag, D2 ag-1)
COc1cccc(CN2CCN(C(=O)c3cccs3)CC2)c1OC	D2 antag 71, D2 ag-1 inconclusive, D2 ag-2 90 | D3 arrestin ag inconclusive | D2 ag-3 inconclusive
Cc1cccc(N2CCN(Cc3nc(CC4CC4)no3)CC2)n1	none | D3 arrestin ag inactive | D2 ag-3 inactive
CC(=O)Nc1ccc(N2CCCC2)cc1	none
O=C(Cn1ncc2c([nH]c3ccccc32)c1=O)Nc1ccc(CN2CCCCC2)cc1	none
CC(C)C(=O)Nc1nnc(S(=O)(=O)N2CCCCCC2)s1	none
Nc1c(Cl)ncnc1NCC(O)CO (stereo not drawn)	none | D3 arrestin ag inactive | D2 ag-3 inactive
O=C(Nc1cccc(C(F)(F)F)c1)c1cnn(-c2cccc(F)c2)c1C1CCNCC1	none (no result: D2 PAM-2, D2 antag, D2 ag-1)
CC(=O)N1CCN(CC(=O)Nc2sccc2C#N)CC1	none
C=CCn1c(SCCCC)nc(O)cc1=O	D2 antag 31! | D3 arrestin ag inactive | D2 ag-3 inactive
COc1ccc(C)cc1NC(=O)c1ccc(CN2CCN(c3ccccc3)CC2)cc1	D2 antag 88.8, D2 ag-1 inconclusive, D2 ag-2 79.5 | D3 arrestin ag inactive | D2 ag-3 inconclusive
CCOC(=O)c1c(C)[nH]c(C)c1S(=O)(=O)N1CCC(C(=O)N2CCN(c3cccc(C)c3)C(C)C2)CC1 (stereo not drawn)	none (no result: D2 PAM-2, D2 antag, D2 ag-1)
CCc1nnc(NC(=O)c2ccc3c(=O)n4c(nc3c2)CCCCC4)s1	none | D3 arrestin ag inactive | D2 ag-3 inactive
O=C(COc1cccc(F)c1)NNC(=O)Cc1ccc(S(=O)(=O)N2CCOCC2)s1	none | D3 arrestin ag inactive | D2 ag-3 inactive
CCC(=O)N1C(Cc2ccccc2)COC1(C)C (stereo not drawn)	D2 ag-2 41 | D3 arrestin ag inactive | D2 ag-3 inactive
O=C(Nc1ccnn1C1CCN(C/C=C/c2ccccc2)CC1)C1CCCC1	D2 ag-2 58.2 | D3 arrestin ag inactive | D2 ag-3 inactive
Cc1nc2ccccc2nc(=O)c1NNc1ccccc1	D2 ag-2 75 | D3 arrestin ag inactive | D2 ag-3 inactive
Clc1ncc(CN2CCN(c3ccccc3)CC2)s1	D2 antag 84, D2 ag-1 48, D2 ag-2 75 | D3 arrestin ag inconclusive | D2 ag-3 5µM
Cc1cc(C)n2nc(-c3ccc(F)cc3)nc2n1	none (no result: D2 PAM-1, D2 antag, D2 ag-2) | D3 arrestin ag inactive | D2 ag-3 inactive
O=C(c1ccc(Cl)c(S(=O)(=O)N2CCCCC2)c1)N1CCCC(C(F)(F)F)C1 (stereo not drawn)	none | D3 arrestin ag inactive | D2 ag-3 inactive
CC(C(=O)Nc1cccc([N+](=O)[O-])c1)N1CCN(C/C=C/c2ccccc2)CC1 (stereo not drawn)	D2 antag 47, D2 ag-2 72 | D3 arrestin ag inactive | D2 ag-3 inconclusive
Cc1oc(-c2ccccc2F)nc1CSCC(=O)NCc1ccccc1	none (no result: D2 PAM-2, D2 antag, D2 ag-1)
CCOC(=O)C1(CC2CC2)CCN(Cc2cnc(N(C)C)s2)CC1	D2 antag 68, D2 ag-2 75 | D3 arrestin ag inactive | D2 ag-3 inactive
CCOC(=O)[C@H]1[C@H]2COc3ccc(Cl)cc3[C@@H]2N2C(=O)CN(C)C(=O)[C@@]12C	none | D3 arrestin ag inactive | D2 ag-3 inactive
CCCN(CCC)CCOc1cc(C)ccc1C(C)C	D2 ag-1 inconclusive (no result: D2 PAM-1, D2 antag, D2 ag-2) | D3 arrestin ag inactive | D2 ag-3 inconclusive
CCOc1cc(C2C(C(=O)Nc3ccccc3)=C(C)Nc3ncnn32)cc(Br)c1O (stereo not drawn)	none (no result: D2 PAM-2, D2 antag, D2 ag-1)
CCCn1c(N2CCN(C(=O)Nc3ccc(Cl)cc3)CC2)nc2ccccc21	D2 ag-1 inconclusive (no result: D2 PAM-1, D2 antag, D2 ag-2) | D3 arrestin ag inactive | D2 ag-3 inconclusive
O=C(CN1CCN(c2ccccc2)CC1)Nc1ccc2c(c1)OCCO2	D2 antag 45.2, D2 ag-2 56.5 | D3 arrestin ag inactive | D2 ag-3 inconclusive
O=C(Nc1ccc(S(=O)(=O)N2CCCC2)cc1)c1ccc(CN2CCOCC2)cc1	none
CN1CCN(S(=O)(=O)c2ccc(C(=O)Nc3ccccc3)cc2)CC1	none
COc1ccc(N(CC(=O)NCCOc2ccccc2)S(=O)(=O)c2ccc(C)cc2)cc1	none | D3 arrestin ag inactive | D2 ag-3 inactive
CSc1nc2ccc(NC(=O)c3ccc(F)c(F)c3)cc2s1	none
